{"source": "the antibiotic and cytotoxicity screens of Wong et al. (2023)", "note": "The campaign covered roughly 39,000 compounds. About 3,300 (8.5%) were called active. The entries come from a sample that favours actives as a whole.", "data": [{"system": "HepG2", "test": "cytotoxicity call (relative viability < 0.9)", "conditions": "10 µM", "values": [{"smiles": "O=C(CCc1ccc(O)cc1)c1c(O)c([C@@H]2O[C@H](CO)[C@@H](O)[C@H](O)[C@H]2O)c(O)c([C@@H]2O[C@H](CO)[C@@H](O)[C@H](O)[C@H]2O)c1O", "cytotoxicity call": "inactive"}, {"smiles": "Cc1noc(C)c1NC(=O)Nc1cccc2c1O[C@H](CN(C)S(=O)(=O)c1cn(C)cn1)[C@@H](C)CN([C@H](C)CO)C2=O", "cytotoxicity call": "inactive"}, {"smiles": "C[C@@H]1CN([C@@H](C)CO)C(=O)c2cc(NC(=O)NC3CCCCC3)ccc2O[C@@H](C)CCCCO[C@H]1CN(C)S(=O)(=O)c1cccs1", "cytotoxicity call": "inactive"}, {"smiles": "Nc1ncnc2nc[nH]c12", "cytotoxicity call": "inactive"}, {"smiles": "C[C@@H]1CCCCO[C@H](CN(C)S(=O)(=O)c2ccc(Cl)cc2)[C@@H](C)CN([C@H](C)CO)C(=O)c2cc(NS(=O)(=O)c3cccs3)ccc2O1", "cytotoxicity call": "inactive"}, {"smiles": "CO[C@H]1O[C@H](CO)[C@@H](OC(=O)Nc2ccc3c(c2)OCO3)[C@@H]2OC(=O)[C@H](Cc3cccc(Br)c3)C/C=C/C[C@@H](Cc3cccc(Br)c3)C(=O)O[C@@H]12", "cytotoxicity call": "inactive"}, {"smiles": "Cc1ccc(S(=O)(=O)Nc2ccc3c(c2)CC(=O)N([C@@H](C)CO)C[C@H](C)[C@@H](CN(C)S(=O)(=O)c2ccccc2)O3)cc1", "cytotoxicity call": "inactive"}, {"smiles": "COc1ccc(CN(C)C[C@@H]2OCCCC[C@@H](C)Oc3ccc(NS(=O)(=O)c4ccc(Cl)cc4)cc3C(=O)N([C@H](C)CO)C[C@@H]2C)cc1", "cytotoxicity call": "inactive"}, {"smiles": "CN(C)CCc1cc(Br)c(OCCCNC(=O)/C=C/c2cc(Br)c(OCCN3CCCC3)c(Br)c2)c(Br)c1", "cytotoxicity call": "active"}, {"smiles": "COCC(=O)Nc1ccccc1C(=O)O", "cytotoxicity call": "inactive"}, {"smiles": "COc1cc([C@@H]2c3cc4c(cc3[C@@H](O[C@@H]3O[C@@H]5CO[C@@H](C)O[C@H]5[C@H](O)[C@H]3O)[C@@H]3COC(=O)[C@@H]23)OCO4)cc(OC)c1O", "cytotoxicity call": "inactive"}, {"smiles": "C[C@@H]1CCCCO[C@H](CN(C)Cc2ccccc2)[C@@H](C)CN([C@H](C)CO)C(=O)c2cc(NC(=O)Nc3ccc(C(F)(F)F)cc3)ccc2O1", "cytotoxicity call": "active"}, {"smiles": "C[C@H](CO)N1C[C@H](C)[C@H](CN(C)Cc2ccc(Oc3ccccc3)cc2)Oc2ccc(NC(=O)C3CCCCC3)cc2CC1=O", "cytotoxicity call": "active"}, {"smiles": "CN(C[C@@H](O)CN)S(=O)(=O)c1ccccc1", "cytotoxicity call": "inactive"}, {"smiles": "C[C@@H]1CN([C@H](C)CO)C(=O)Cc2cc(NS(=O)(=O)c3ccc(F)cc3)ccc2O[C@H]1CN(C)C(=O)Nc1cccc2ccccc12", "cytotoxicity call": "inactive"}, {"smiles": "C[C@H](CO)N1C[C@H](C)[C@@H](CN(C)Cc2ccc(C(F)(F)F)cc2)OCCCC[C@H](C)Oc2ccc(NC(=O)C3CCCCC3)cc2C1=O", "cytotoxicity call": "inactive"}, {"smiles": "C[C@H]1CN([C@@H](C)CO)C(=O)Cc2cc(NS(=O)(=O)c3ccccc3)ccc2O[C@H]1CN(C)S(C)(=O)=O", "cytotoxicity call": "inactive"}, {"smiles": "C[C@@H]1CCCCO[C@H](CN(C)C(=O)Nc2ccc(F)cc2)[C@@H](C)CN([C@@H](C)CO)C(=O)c2cc(NC(=O)Nc3ccc(C(F)(F)F)cc3)ccc2O1", "cytotoxicity call": "inactive"}, {"smiles": "CO[C@@H]1CN(C)C(=O)c2ccc(NC(=O)Nc3ccc(Cl)cc3)cc2OC[C@H](C)N(C(=O)Nc2c(C)noc2C)C[C@@H]1C", "cytotoxicity call": "inactive"}, {"smiles": "C[C@@H]1CCCCO[C@@H](CN(C)Cc2ccc(C(F)(F)F)cc2)[C@@H](C)CN([C@H](C)CO)C(=O)c2cc(NC(=O)CCCN(C)C)ccc2O1", "cytotoxicity call": "inactive"}, {"smiles": "C[C@@H]1CN([C@@H](C)CO)C(=O)c2cc(NC(=O)Cc3ccccc3)ccc2O[C@@H]1CN(C)S(C)(=O)=O", "cytotoxicity call": "inactive"}, {"smiles": "O=C(C[C@H]1C=C[C@@H](NC(=O)c2cccc(F)c2)[C@@H](CO)O1)NCCN1CCCC1", "cytotoxicity call": "inactive"}, {"smiles": "CC(CCC(=O)O)C1CCC2C3CCC4CC(O)CCC4(C)C3CCC12C", "note": "(configuration not stated)", "cytotoxicity call": "inactive"}, {"smiles": "Cc1ccc(S(=O)(=O)Nc2ccc3c(c2)C(=O)N([C@@H](C)CO)C[C@@H](C)[C@H](CN(C)CC2CCCCC2)OCCCC[C@@H](C)O3)cc1", "cytotoxicity call": "inactive"}, {"smiles": "C[C@@H]1CN([C@H](C)CO)C(=O)c2cc(NC(=O)Nc3cccc4ccccc34)ccc2O[C@@H](C)CCCCO[C@H]1CN(C)C(=O)NC1CCCCC1", "cytotoxicity call": "active"}, {"smiles": "CCOC(=O)c1c(CN2CCN(c3ccccc3)CC2)n(-c2ccccc2)c2cc(Br)c(OC)cc12", "cytotoxicity call": "inactive"}, {"smiles": "CN1C2CCC1CC(OC(c1ccccc1)c1ccccc1)C2.CS(=O)(=O)O", "note": "(configuration not stated)", "cytotoxicity call": "active"}, {"smiles": "Cc1ccc(C(=O)Nc2cccc(C(F)(F)F)c2)cc1Nc1nc(-c2cccnc2)nc2c1cnn2C", "cytotoxicity call": "active"}, {"smiles": "COc1ccc(CN(C)C[C@@H]2OCCCC[C@@H](C)Oc3ccc(NC(=O)NC4CCCCC4)cc3C(=O)N([C@H](C)CO)C[C@@H]2C)cc1", "cytotoxicity call": "inactive"}, {"smiles": "CC=Cc1ccc(OC)cc1", "cytotoxicity call": "active"}, {"smiles": "Cc1noc(C)c1NC(=O)N(C)C[C@@H]1OCCCC[C@H](C)Oc2ccc(NC(=O)c3ccccc3)cc2C(=O)N([C@@H](C)CO)C[C@H]1C", "cytotoxicity call": "inactive"}, {"smiles": "C[C@@H]1CCCCO[C@H](CN(C)C(=O)Cc2ccccc2)[C@H](C)CN([C@H](C)CO)C(=O)c2cc(NS(=O)(=O)c3ccc(F)cc3)ccc2O1", "cytotoxicity call": "inactive"}, {"smiles": "C[C@@H]1CN([C@@H](C)CO)C(=O)c2cccc(NS(=O)(=O)c3cn(C)cn3)c2O[C@H]1CN(C)C(=O)Nc1ccc(F)cc1", "cytotoxicity call": "inactive"}, {"smiles": "O=C(C[C@@H]1CC[C@H]2[C@@H](COC[C@H](O)CN2C(=O)Nc2ccc(Cl)c(Cl)c2)O1)NCc1ccc(Cl)c(Cl)c1", "cytotoxicity call": "inactive"}, {"smiles": "Cc1ccc(NC(=O)c2ccc(CN3CC[C@H](N(C)C)C3)c(C(F)(F)F)c2)cc1Nc1nccc(-c2cncnc2)n1", "cytotoxicity call": "active"}, {"smiles": "CCCCCCCCNC(C)C(O)c1ccc(SC(C)C)cc1", "note": "(configuration not stated)", "cytotoxicity call": "active"}, {"smiles": "COc1ccc(NC(=O)N(C)C[C@H]2OCCCC[C@H](C)Oc3ccc(NC(=O)CCC(F)(F)F)cc3C(=O)N([C@@H](C)CO)C[C@@H]2C)cc1", "cytotoxicity call": "inactive"}, {"smiles": "C[C@H](CO)N1C[C@H](C)[C@H](CN(C)S(C)(=O)=O)Oc2ccc(NC(=O)CCCCCC(=O)Nc3ccccc3N)cc2CC1=O", "cytotoxicity call": "inactive"}, {"smiles": "C[C@@H]1CCCCO[C@@H](CN(C)C(=O)Nc2ccc(C(F)(F)F)cc2)[C@H](C)CN([C@H](C)CO)C(=O)c2cc(NS(=O)(=O)c3cccs3)ccc2O1", "cytotoxicity call": "active"}, {"smiles": "C[C@@H]1CN([C@H](C)CO)C(=O)c2cccc(NC(=O)c3cnccn3)c2O[C@H]1CN(C)S(C)(=O)=O", "cytotoxicity call": "inactive"}, {"smiles": "C[C@@H]1CCCCO[C@H](CN(C)C(=O)Nc2ccccc2)[C@H](C)CN([C@H](C)CO)C(=O)c2cc(NC(=O)CCC(F)(F)F)ccc2O1", "cytotoxicity call": "inactive"}, {"smiles": "C[C@@H]1CN([C@@H](C)CO)C(=O)c2cc(NC(=O)Nc3ccccc3)ccc2O[C@@H](C)CCCCO[C@@H]1CN(C)S(=O)(=O)c1ccc(Cl)cc1", "cytotoxicity call": "inactive"}, {"smiles": "C[C@H]1CN([C@@H](C)CO)C(=O)c2cc(C#Cc3cccnc3)cnc2O[C@@H]1CN(C)Cc1ccc(F)cc1", "cytotoxicity call": "inactive"}, {"smiles": "C[C@@H]1CN([C@H](C)CO)C(=O)Cc2cc(NC(=O)C3CCCCC3)ccc2O[C@H]1CN(C)Cc1ccc(Oc2ccccc2)cc1", "cytotoxicity call": "inactive"}, {"smiles": "C[C@@H]1CCCCO[C@H](CN(C)C(=O)C2CCCCC2)[C@@H](C)CN([C@H](C)CO)C(=O)c2cc(NC(=O)c3ccccc3)ccc2O1", "cytotoxicity call": "inactive"}, {"smiles": "C[C@H]1CN([C@@H](C)CO)C(=O)c2cccc(NC(=O)c3nc4ccccc4s3)c2O[C@@H]1CN(C)Cc1ccc(C(=O)Nc2ccccc2N)cc1", "cytotoxicity call": "inactive"}, {"smiles": "COc1ccc(CN(C)C[C@H]2OCCCC[C@H](C)Oc3ccc(NS(=O)(=O)c4ccc(F)cc4)cc3C(=O)N([C@H](C)CO)C[C@@H]2C)cc1", "cytotoxicity call": "inactive"}]}]}
